{"source": "PubChem BioAssay (EPA / NIEHS)", "note": "The source made the active and inactive calls. Rule for the calls: active = hit-call score of the fitted dose curve at least 0.9, where 1 is the maximum; inactive = score below 0.9.", "data": [{"read-out": "Glutamate-cysteine ligase regulatory (GCLM), GCLM (gene 2730)", "test": "LTEA_HepaRG_GCLM: Life Technologies and Expression Analysis (LTEA) Assay for Glutamate-cysteine ligase regulatory (GCLM) using HepaRG (AID 2283500)", "settings": "mRNA level, 48 h; actives raise or lower the signal", "outline": "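In this multiplexed HepaRG gene-expression assay, GCLM mRNA change after 48 h treatment (8 concentrations, max 100 uM) was scored against DMSO by bidirectional curve fitting.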", "values": [{"smiles": "Cc1c(COC(=O)[C@@H]2[C@H](/C=C(\\Cl)C(F)(F)F)C2(C)C)cccc1-c1ccccc1", "outcome": "inactive"}, {"smiles": "Nc1c(Cl)c(Cl)nc(C(=O)O)c1Cl", "outcome": "inactive"}, {"smiles": "CC(C)NC(=O)N1CC(=O)N(c2cc(Cl)cc(Cl)c2)C1=O", "AC50": "27.8 µM (active)"}, {"smiles": "Cn1c(-c2ccccc2)cc(-c2ccccc2)[n+]1C", "outcome": "inactive"}, {"smiles": "COC(=O)c1c(C(F)F)nc(C(F)(F)F)c(C2=NCCS2)c1CC(C)C", "outcome": "inactive"}, {"smiles": "Clc1nc(Cl)nc(Nc2ccccc2Cl)n1", "outcome": "inactive"}, {"smiles": "COc1cc(OC)nc(NC(=O)NS(=O)(=O)c2ncccc2OCC(F)(F)F)n1", "outcome": "inactive"}, {"smiles": "Cc1cc(C)nc(Nc2ccccc2)n1", "outcome": "inactive"}, {"smiles": "O=c1n(Cl)c(=O)n(Cl)c(=O)n1Cl", "outcome": "inactive"}, {"smiles": "CSC(=O)c1c(C(F)F)nc(C(F)(F)F)c(C(=O)SC)c1CC(C)C", "outcome": "inactive"}, {"smiles": "C=C(C)CN(CC)c1c([N+](=O)[O-])cc(C(F)(F)F)cc1[N+](=O)[O-]", "outcome": "inactive"}, {"smiles": "CCOc1cc(C(C)(C)C)ccc1C1COC(c2c(F)cccc2F)=N1", "note": "(configuration not stated)", "outcome": "inactive"}, {"smiles": "O=C(Nc1ccccc1-c1ccc(Cl)cc1)c1cccnc1Cl", "outcome": "inactive"}, {"smiles": "COP(=O)(OC)O/C(C)=C/C(=O)N(C)C", "outcome": "inactive"}, {"smiles": "CC(C)Nc1nc(Cl)nc(NC(C)C)n1", "outcome": "inactive"}, {"smiles": "COP(=S)(OC)Oc1ccc([N+](=O)[O-])c(C)c1", "outcome": "inactive"}, {"smiles": "COP(=S)(OC)SCn1nnc2ccccc2c1=O", "outcome": "inactive"}, {"smiles": "C=CCOC(=O)C(C)(C)OC(=O)c1cc(-n2c(=O)cc(C(F)(F)F)n(C)c2=O)ccc1Cl", "outcome": "inactive"}, {"smiles": "CNC(=O)N(C)c1nnc(C(C)(C)C)s1", "outcome": "inactive"}, {"smiles": "CCSC(=O)N1CCCCCC1", "outcome": "inactive"}, {"smiles": "CC(C)C1(C)N=C(c2ncccc2C(=O)O)NC1=O", "note": "(configuration not stated)", "outcome": "inactive"}, {"smiles": "Nc1cnn(-c2ccccc2)c(=O)c1Cl", "outcome": "inactive"}, {"smiles": "CC(C)N1C(=O)N(c2ccccc2)CSC1=NC(C)(C)C", "AC50": "74.7 µM (active)"}, {"smiles": "COC(=O)NS(=O)(=O)c1ccc(N)cc1", "outcome": "inactive"}, {"smiles": "Nc1c(Cl)c(F)nc(OCC(=O)O)c1Cl", "outcome": "inactive"}, {"smiles": "Clc1cccc(C(Cl)(Cl)Cl)n1", "outcome": "inactive"}, {"smiles": "Cc1cnc(C2=NC(C)(C(C)C)C(=O)N2)c(C(=O)O)c1", "note": "(configuration not stated)", "outcome": "inactive"}, {"smiles": "CS(=O)(=O)c1ccc(C(=O)C2C(=O)CCCC2=O)c([N+](=O)[O-])c1", "outcome": "inactive"}, {"smiles": "O=C(O)c1c(Cl)ccc2cc(Cl)cnc12", "outcome": "inactive"}, {"smiles": "COC(=O)NC(=S)Nc1ccccc1NC(=S)NC(=O)OC", "outcome": "inactive"}, {"smiles": "CNC(=O)Oc1cccc2ccccc12", "outcome": "inactive"}, {"smiles": "COC(=O)N(C(=O)N1CO[C@@]2(C(=O)OC)Cc3cc(Cl)ccc3C2=N1)c1ccc(OC(F)(F)F)cc1", "outcome": "inactive"}, {"smiles": "CC(C)Oc1cccc(NC(=O)c2ccccc2C(F)(F)F)c1", "outcome": "inactive"}, {"smiles": "CN=C=S", "outcome": "inactive"}, {"smiles": "CCC(C)n1c(=O)[nH]c(C)c(Br)c1=O", "note": "(configuration not stated)", "outcome": "inactive"}, {"smiles": "CO/N=C(/C1=NOCCO1)c1ccccc1Oc1ncnc(Oc2ccccc2Cl)c1F", "AC50": "19.5 µM (active)"}]}, {"read-out": "Glutathione S-transferase M3 (GSTM3), GSTM3 (gene 2947)", "test": "LTEA_HepaRG_GSTM3: Life Technologies and Expression Analysis (LTEA) Assay for Glutathione S-transferase M3 (GSTM3) using HepaRG (AID 2283501)", "settings": "mRNA level, 48 h; actives raise or lower the signal", "outline": "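GSTM3 transcript levels came from Fluidigm TaqMan qRT-PCR normalized to three housekeeping genes, fitted in both directions against DMSO. HepaRG cultures received chemicals for 48 h in serum-free induction medium (0.5% DMSO), 8 half-log concentrations up to 100 uM, duplicate.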", "values": [{"smiles": "Cc1c(COC(=O)[C@@H]2[C@H](/C=C(\\Cl)C(F)(F)F)C2(C)C)cccc1-c1ccccc1", "outcome": "inactive"}, {"smiles": "Nc1c(Cl)c(Cl)nc(C(=O)O)c1Cl", "outcome": "inactive"}, {"smiles": "CC(C)NC(=O)N1CC(=O)N(c2cc(Cl)cc(Cl)c2)C1=O", "outcome": "inactive"}, {"smiles": "Cn1c(-c2ccccc2)cc(-c2ccccc2)[n+]1C", "AC50": "85.7 µM (active)"}, {"smiles": "COC(=O)c1c(C(F)F)nc(C(F)(F)F)c(C2=NCCS2)c1CC(C)C", "outcome": "inactive"}, {"smiles": "Clc1nc(Cl)nc(Nc2ccccc2Cl)n1", "outcome": "inactive"}, {"smiles": "COc1cc(OC)nc(NC(=O)NS(=O)(=O)c2ncccc2OCC(F)(F)F)n1", "outcome": "inactive"}, {"smiles": "Cc1cc(C)nc(Nc2ccccc2)n1", "outcome": "inactive"}, {"smiles": "O=c1n(Cl)c(=O)n(Cl)c(=O)n1Cl", "outcome": "inactive"}, {"smiles": "CSC(=O)c1c(C(F)F)nc(C(F)(F)F)c(C(=O)SC)c1CC(C)C", "outcome": "inactive"}, {"smiles": "C=C(C)CN(CC)c1c([N+](=O)[O-])cc(C(F)(F)F)cc1[N+](=O)[O-]", "outcome": "inactive"}, {"smiles": "CCOc1cc(C(C)(C)C)ccc1C1COC(c2c(F)cccc2F)=N1", "note": "(configuration not stated)", "outcome": "inactive"}, {"smiles": "O=C(Nc1ccccc1-c1ccc(Cl)cc1)c1cccnc1Cl", "outcome": "inactive"}, {"smiles": "COP(=O)(OC)O/C(C)=C/C(=O)N(C)C", "outcome": "inactive"}, {"smiles": "CC(C)Nc1nc(Cl)nc(NC(C)C)n1", "outcome": "inactive"}, {"smiles": "COP(=S)(OC)Oc1ccc([N+](=O)[O-])c(C)c1", "outcome": "inactive"}, {"smiles": "COP(=S)(OC)SCn1nnc2ccccc2c1=O", "outcome": "inactive"}, {"smiles": "C=CCOC(=O)C(C)(C)OC(=O)c1cc(-n2c(=O)cc(C(F)(F)F)n(C)c2=O)ccc1Cl", "outcome": "inactive"}, {"smiles": "CNC(=O)N(C)c1nnc(C(C)(C)C)s1", "outcome": "inactive"}, {"smiles": "CCSC(=O)N1CCCCCC1", "outcome": "inactive"}, {"smiles": "CC(C)C1(C)N=C(c2ncccc2C(=O)O)NC1=O", "note": "(configuration not stated)", "outcome": "inactive"}, {"smiles": "Nc1cnn(-c2ccccc2)c(=O)c1Cl", "outcome": "inactive"}, {"smiles": "CC(C)N1C(=O)N(c2ccccc2)CSC1=NC(C)(C)C", "outcome": "inactive"}, {"smiles": "COC(=O)NS(=O)(=O)c1ccc(N)cc1", "outcome": "inactive"}, {"smiles": "Nc1c(Cl)c(F)nc(OCC(=O)O)c1Cl", "outcome": "inactive"}, {"smiles": "Clc1cccc(C(Cl)(Cl)Cl)n1", "outcome": "inactive"}, {"smiles": "Cc1cnc(C2=NC(C)(C(C)C)C(=O)N2)c(C(=O)O)c1", "note": "(configuration not stated)", "outcome": "inactive"}, {"smiles": "CS(=O)(=O)c1ccc(C(=O)C2C(=O)CCCC2=O)c([N+](=O)[O-])c1", "outcome": "inactive"}, {"smiles": "O=C(O)c1c(Cl)ccc2cc(Cl)cnc12", "outcome": "inactive"}, {"smiles": "COC(=O)NC(=S)Nc1ccccc1NC(=S)NC(=O)OC", "outcome": "inactive"}, {"smiles": "CNC(=O)Oc1cccc2ccccc12", "outcome": "inactive"}, {"smiles": "COC(=O)N(C(=O)N1CO[C@@]2(C(=O)OC)Cc3cc(Cl)ccc3C2=N1)c1ccc(OC(F)(F)F)cc1", "outcome": "inactive"}, {"smiles": "CC(C)Oc1cccc(NC(=O)c2ccccc2C(F)(F)F)c1", "outcome": "inactive"}, {"smiles": "CN=C=S", "outcome": "inactive"}, {"smiles": "CCC(C)n1c(=O)[nH]c(C)c(Br)c1=O", "note": "(configuration not stated)", "outcome": "inactive"}, {"smiles": "CO/N=C(/C1=NOCCO1)c1ccccc1Oc1ncnc(Oc2ccccc2Cl)c1F", "outcome": "inactive"}]}]}
